# Measured values: PubChem BioAssay
# Activity calls are given as the source filed them. How the calls were made is not given here.
# Experiment: inhibition of Brca1/Bard1 split-luciferase complementation, confirmation, counter-screen for Mdm2/MdmX interaction inhibitor project, luminescence, single concentration (AID 504668)
# Settings: Brca1/Bard1 bimolecular luciferase complementation counterscreen, at 8 µM, stronger effect = higher value
row,SMILES,inhibition
1,Cc1ccc(-n2nc(C)c3c(C)c(CCC(=O)Nc4ccc(CN5CCCC5)cc4)c(C)nc32)cc1,25.5% (active)
2,O=C(CCl)NCc1c(Cl)cccc1-n1cccc1,35.6% (active)
3,CCN(CC)CCCNC(=O)c1ccc2c(Cl)c3c(nc2c1)CCCC3,30.8% (active)
4,CC(C)(C)C(=O)N1CCN(c2ccc(NC(=O)c3ccc([N+](=O)[O-])o3)cc2)CC1,30.5% (active)
5,CCOC(=O)N1C(=O)[C@@](c2ccc(Cl)cc2)(C(C)C)N1C(=O)OCC,33.2% (active)
6,CCC(=O)NC(c1ccc(C)cc1)c1cc(Cl)c2cccnc2c1O (stereo not given),23.8% (active)
7,CCN1/C(=C/c2ccc3cccc(C)c3[n+]2CC)Sc2ccccc21,26.4% (active)
8,CC1=NNC(=O)/C1=C\c1cn(-c2ccccc2)nc1-c1cccs1,25.7% (active)
9,CCOC(=O)c1cnc(-n2nc(C)cc2C)nc1NNc1nc(-c2ccccc2)cc(-c2ccccc2)n1,25% (active)
10,COc1cccc(/C=C2\SC(=S)N(CCCC(=O)N3CCCC3)C2=O)c1,35% (active)
11,CN1CCN(c2cc(N3CCN(C(=O)c4ccco4)CC3)c3c4c(onc24)-c2ccccc2C3=O)CC1,24.3% (active)
12,C/C(=N\NC(=O)c1nnn(-c2nonc2N)c1CN(C)c1ccccc1)c1ccccc1O,30.5% (active)
13,CC(Oc1cccc(Br)c1)C(=O)NNC(=O)c1ccccn1 (stereo not given),35.8% (active)
14,COc1ccc(/C=C2\SC(=S)N(CCC(=O)NCCc3ccc(O)cc3)C2=O)cc1,27.4% (active)
15,Cc1ncc(CO)c(/C=N/Nc2ccc(C(F)(F)F)cn2)c1O,33.8% (active)
16,C=CCn1c(O)c(N=NC(=S)Nc2cccc(C)c2)c2ccccc21,33.1% (active)
17,CN(C)CCNC(=O)/C(=C/c1ccc(-c2ccc(Cl)cc2Cl)o1)NC(=O)c1ccccc1,26.3% (active)
18,CCOc1ccc(-c2nnc(SCC(=O)Nc3ccc4c(c3)c3ccccc3n4CC)n2N)cc1,23.1% (active)
19,Cc1ccc(/C=N/NC(=O)c2c(-c3ccccc3)noc2C)c(O)c1,31.1% (active)
20,CCOc1ccc2nc(NC3=NC(c4ccc(OC)cc4)CC(=O)N3)nc(C)c2c1 (stereo not given),30.6% (active)

row,SMILES,inhibition
1,COc1ccc2cc1Oc1ccc(cc1)C[C@H]1c3c(cc4c(c3Oc3cc5c(cc3OC)CCN(C)[C@@H]5C2)OCO4)CCN1C,31.6% (active)
2,C/C(=N\NC(=O)c1cc(-c2cccs2)nc2ccccc12)c1ccccn1,28.3% (active)
3,COc1ccc([C@@H]2[C@@H]3C(=O)N(C(C)(C)C)C(=O)[C@@H]3[C@]3(Cc4ccc(Cl)cc4)C(=O)N(c4ccc(Br)cc4)C(=O)N23)cc1,26.6% (active)
4,COc1ccc(NC(=O)CSc2nc3c(sc4ccccc43)c(=O)n2CCCN2CCCC2)cc1,23.1% (active)
5,Cc1ccc(-c2cnc(C3CC3)o2)cc1S(=O)(=O)Nc1ccccc1,33.6% (active)
6,Cn1c(C(=O)NCc2cccs2)cc2oc3ccccc3c21,27.7% (active)
7,CCc1ccccc1OCC(=O)Nc1nc(-c2cccnc2)cs1,35.6% (active)
8,CCc1ccc(/C=C/C(=O)c2c(C)cc(C)[nH]c2=O)cc1,30.6% (active)
9,COc1cc(C(=O)N/N=C(\Cc2ncc[nH]2)c2ccccc2)cc(OC)c1OC,23.7% (active)
10,O=C(Nc1ccc(N2CCCCC2)cc1)c1ccccn1,27.9% (active)
11,C/C(=N\NC(=O)C1CCCN(S(=O)(=O)c2ccccc2)C1)c1ccccn1 (stereo not given),35.2% (active)
12,Cc1ccc(C(=O)Nc2nc(-c3ccccn3)cs2)cc1S(=O)(=O)N1CCOCC1,23.2% (active)
13,CC(C)(C)c1cc(NC(=O)CCl)n(-c2ccccc2)n1,24.1% (active)
14,CCCC(=O)NC(c1cccs1)c1cc(Cl)c2cccnc2c1O (stereo not given),24.8% (active)
15,CC(=O)/C(C#N)=C1\NC(=O)C(Cc2ccccc2Cl)S1 (stereo not given),30.1% (active)
16,Cc1c(CN(C)C)c2c(n1Cc1ccccc1)C(=O)c1ccc(Br)cc1-2,29.6% (active)
17,Oc1c(CN2CCN(c3ccccn3)CC2)cc(Cl)c2cccnc12,28% (active)
18,Oc1ccc(/C=N/Nc2nc(-c3ccccc3F)nc3ccccc23)c(O)c1,31% (active)
19,CC(=O)NC(c1ccco1)c1ccc2cccnc2c1O (stereo not given),27.7% (active)
20,O=C(CCl)N1CCN2C(=O)c3ccccc3C12c1ccc(Cl)cc1 (stereo not given),28.5% (active)
